Records with an inconclusive call do not appear. Activity calls are given as the source filed them. The call rests on the fitted dose curve; in most records, active means well fitted inhibition curve with a large enough effect; inconclusive means small, poorly fitted or top-dose-only effect; inactive means flat fitted curve, though single readings scatter.
System: SC27B
Experiment: qHTS profiling for inhibitors of Plasmodium falciparum proliferation (AID 504749); further: nearly all actives have a fitted effect of over 60% in size;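 on activity, negative = inhibition: 0% = DMSO vehicle and full inhibition = artemisinin control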
Conditions: P. falciparum in erythrocytes, SYBR Green DNA, 72 h; series mostly up to 28.7 µM; activity, negative = inhibition: at the top concentration
In short: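 P. falciparum-infected erythrocytes (0.3% parasitemia, 2.5% hematocrit) incubated with compound 72 h at 37 C, 5% CO2. Parasite DNA detected by SYBR Green after lysis, overnight at room temperature; normalised to 0.29 uM artemisinin and DMSO.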
Potency means the concentration at half of the fitted maximal effect.

| Structure (SMILES) | Potency | activity, negative = inhibition |
| --- | --- | --- |
| CO[C@H](C(=O)[C@@H](O)[C@@H](C)O)C1Cc2cc3cc(O[C@H]4C[C@@H](O[C@H]5C[C@@H](O)[C@H](O)[C@@H](C)O5)[C@@H](O)[C@@H](C)O4)c(C)c(O)c3c(O)c2C(=O)[C@H]1O[C@H]1C[C@@H](O[C@H]2C[C@@H](O[C@H]3C[C@](C)(O)[C@H](O)[C@@H](C)O3)[C@H](O)[C@@H](C)O2)[C@H](O)[C@@H](C)O1 (stereo not given in full) | 126 nM (active) |  |
| O=C(O)c1cc(O)c2c(c1)[O][Bi][O]2 |  | 1.2% (inactive) |
| NC(=O)c1ncn(C2OC(CO)C(O)C2O)n1 (stereo not given) |  | 1.65% (inactive) |
| CC[N+](C)(C)Cc1ccccc1Br |  | -0.152% [at 12.8 µM] (inactive) |
| Nc1ncnc2c1ncn2[C@@H]1O[C@H](COP(=O)(O)OP(=O)(O)OP(=O)(O)O)[C@@H](O)[C@H]1O |  | 10.1% (inactive) |
| CCCCCCCCCCCCCCCC(=O)OCC(COC(=O)CCCCCCCCCCCCCCC)OC(=O)CCCCCCCCCCCCCCC |  | 14.2% (inactive) |
| CCCC(=O)O[C@]1(C(=O)CCl)[C@H](C)C[C@@H]2[C@H]3CCC4=CC(=O)C=C[C@]4(C)[C@@]3(F)C(=O)C[C@@]21C | 2820 nM (active) |  |
| CC(C)(C)C(=O)OCOC(=O)[C@@H]1N2C(=O)[C@@H](N=CN3CCCCCC3)[C@H]2SC1(C)C |  | 11.5% [at 12.8 µM] (inactive) |
| O=S(=O)(O)O |  | -6.69% (inactive) |
| Cc1ccccc1OCC(O)CNCCOc1ccc(C(N)=O)cc1 (stereo not given) |  | 13.1% (inactive) |
| CCCCC/C=C\C/C=C\CCCCCCCC(=O)O |  | -1.87% (inactive) |
| C[C@@H]1CCC2[C@@H](C)[C@@H](O)O[C@@H]3O[C@@]4(C)CC[C@@H]1[C@@]23OO4 (stereo not given in full) | 2 nM (active) |  |
| Nc1c(N=Nc2ccc(-c3ccc(N=Nc4cc(S(=O)(=O)O)c5ccccc5c4N)cc3)cc2)cc(S(=O)(=O)O)c2ccccc12 |  | 1.66% (inactive) |
| CC1(C)S[C@@H]2[C@H](NC(=O)[C@@H](NC(=O)N3CCNC3=O)c3ccccc3)C(=O)N2[C@H]1C(=O)O |  | 15.8% [at 12.8 µM] (inactive) |
| COCC(=O)Nc1cc(Sc2ccccc2)ccc1N=C(NC(=O)OC)NC(=O)OC |  | -11.2% (inactive) |
| CC(O)CO (stereo not given) |  | 7.76% (inactive) |
| COC(=O)CCC(=O)CN |  | 3.04% (inactive) |
| CC1=C(/C=C/C(C)=C/C=C/C(C)=C/C=C/C=C(C)/C=C/C=C(C)/C=C/C2=C(C)CCCC2(C)C)C(C)(C)CCC1 |  | 6.43% (inactive) |
| CN=C(NC#N)Nc1ccc(C2=NNC(=O)C[C@@H]2C)cc1 |  | 9.52% (inactive) |
| C[C@H]1C[C@H]2[C@@H]3CCC4=CC(=O)C=C[C@]4(C)[C@@]3(F)[C@@H](O)C[C@]2(C)[C@@]1(O)C(=O)CO |  | 3.69% (inactive) |
| O=C1C(=O)c2ncccc2-c2cccnc21 | 2820 nM (active) |  |
| CCCCCCCCCCCCCC[n+]1ccc(C)cc1 | 3980 nM (active) |  |
| COC(C(=O)C(O)C(C)O)C1Cc2cc3cc(OC4CC(OC5CC(O)C(O)C(C)O5)C(O)C(C)O4)c(C)c(O)c3c(O)c2C(=O)C1OC1CC(OC2CC(OC3CC(C)(O)C(O)C(C)O3)C(O)C(C)O2)C(O)C(C)O1 (stereo not given) | 178 nM (active) |  |
| CCCCCCC(O)C/C=C/CCCCCCCC(=O)O (stereo not given) |  | 2.38% (inactive) |
| CCCCCC(CC)COC(=O)CC(C(=O)OCC(CC)CCCC)S(=O)(=O)O (stereo not given) |  | 0.401% (inactive) |
| C[C@]12CCC(=O)C=C1CC[C@@H]1[C@@H]2[C@@H](O)C[C@@]2(C)[C@H]1CC[C@]2(O)C(=O)COP(=O)(O)O |  | -0.557% (inactive) |
| Cc1cc(C(=O)NNCc2ccccc2)no1 |  | -3.44% [at 12.8 µM] (inactive) |
| O=C(O)CCC(=O)C(=O)O |  | -3.59% (inactive) |
| CCCCCCCCCCCC[n+]1ccc2ccccc2c1 | 1410 nM (active) |  |
| Cc1cn([C@H]2C[C@H](O)[C@@H](CO)O2)c(=O)[nH]c1=O |  | 1.08% (inactive) |

Reference: PubChem BioAssay (NCATS)
